According to the supplement of paper PMC11732987, “Enantioselective OTUD7B fragment discovery through chemoproteomics screening and high-throughput optimisation” (Communications Chemistry, 2025):

Key:
Assay in all cases: log2 ratio of Biotin-Ahx-Ub-VS probe labelling (fragment/DMSO); higher = less target engagement (more negative = stronger competition), active = hit call of the paper (q ≤ 0.05, log2 ratio ≤ -1)
Details in all cases: compound concentration: 200 uM; treatment time: 3 h
USP9X = USP9X (UniProt Q93008)
How it was run: (§1)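 Using Biotin-Ahx-Ub-VS at 0.5 µM final for 1 h, DUBs were labelled in HEK293T lysate (495 µg per sample) that had first been treated in triplicate with fragment at 200 µM or vehicle for 3 h. NeutrAvidin enrichment, LysC and trypsin digestion and diaPASEF LC-MS/MS followed. Spectronaut label-free quantities were global-median-normalised. Values are average log2 fragment/vehicle ratios by unpaired t-test, using proteins with ≥2 unique peptides.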

UniProt O00487 = target: UniProt O00487
How it was run: as §1

UniProt O00507 = target: UniProt O00507
How it was run: as §1

UniProt P51784 = target: UniProt P51784
How it was run: as §1

UniProt Q5T2D3 = target: T1, UniProt Q5T2D3
T1 sequence (whole entry): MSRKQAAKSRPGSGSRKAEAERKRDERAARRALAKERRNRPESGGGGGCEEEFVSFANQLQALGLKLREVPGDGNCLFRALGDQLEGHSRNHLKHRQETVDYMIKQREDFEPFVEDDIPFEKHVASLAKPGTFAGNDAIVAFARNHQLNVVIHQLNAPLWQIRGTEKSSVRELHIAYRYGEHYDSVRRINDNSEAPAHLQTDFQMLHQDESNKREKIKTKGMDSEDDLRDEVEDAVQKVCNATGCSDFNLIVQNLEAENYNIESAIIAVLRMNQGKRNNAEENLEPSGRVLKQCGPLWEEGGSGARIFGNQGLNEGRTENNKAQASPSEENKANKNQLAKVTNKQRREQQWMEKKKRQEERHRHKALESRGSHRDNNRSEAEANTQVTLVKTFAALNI
How it was run: as §1

UniProt Q8TE49 = target: T2, UniProt Q8TE49
T2 sequence (whole entry): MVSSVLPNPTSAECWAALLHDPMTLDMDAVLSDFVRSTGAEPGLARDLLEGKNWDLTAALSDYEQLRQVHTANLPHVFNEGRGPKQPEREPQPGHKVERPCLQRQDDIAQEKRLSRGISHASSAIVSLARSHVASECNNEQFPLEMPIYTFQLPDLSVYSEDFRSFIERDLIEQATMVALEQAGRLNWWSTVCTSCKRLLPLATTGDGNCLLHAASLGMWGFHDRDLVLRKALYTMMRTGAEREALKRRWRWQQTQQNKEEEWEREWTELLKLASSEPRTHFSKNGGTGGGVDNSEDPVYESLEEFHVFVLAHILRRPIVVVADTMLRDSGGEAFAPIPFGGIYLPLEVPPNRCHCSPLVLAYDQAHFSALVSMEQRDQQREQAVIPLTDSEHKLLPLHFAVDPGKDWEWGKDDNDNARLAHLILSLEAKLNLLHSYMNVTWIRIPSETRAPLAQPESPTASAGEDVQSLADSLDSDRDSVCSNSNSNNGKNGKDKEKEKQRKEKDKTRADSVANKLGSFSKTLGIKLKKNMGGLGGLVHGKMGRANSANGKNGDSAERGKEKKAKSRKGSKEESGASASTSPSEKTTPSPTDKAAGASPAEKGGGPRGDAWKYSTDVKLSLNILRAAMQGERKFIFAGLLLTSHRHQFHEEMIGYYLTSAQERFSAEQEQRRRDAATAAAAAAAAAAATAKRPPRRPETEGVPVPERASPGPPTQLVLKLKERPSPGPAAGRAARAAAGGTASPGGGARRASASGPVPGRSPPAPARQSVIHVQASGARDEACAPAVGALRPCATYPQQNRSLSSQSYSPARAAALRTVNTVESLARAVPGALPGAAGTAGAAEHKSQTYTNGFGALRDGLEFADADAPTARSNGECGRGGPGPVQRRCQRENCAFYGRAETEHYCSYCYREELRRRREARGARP
How it was run: as §1

UniProt Q9P2H5 = target: T3, UniProt Q9P2H5
T3 sequence (whole entry): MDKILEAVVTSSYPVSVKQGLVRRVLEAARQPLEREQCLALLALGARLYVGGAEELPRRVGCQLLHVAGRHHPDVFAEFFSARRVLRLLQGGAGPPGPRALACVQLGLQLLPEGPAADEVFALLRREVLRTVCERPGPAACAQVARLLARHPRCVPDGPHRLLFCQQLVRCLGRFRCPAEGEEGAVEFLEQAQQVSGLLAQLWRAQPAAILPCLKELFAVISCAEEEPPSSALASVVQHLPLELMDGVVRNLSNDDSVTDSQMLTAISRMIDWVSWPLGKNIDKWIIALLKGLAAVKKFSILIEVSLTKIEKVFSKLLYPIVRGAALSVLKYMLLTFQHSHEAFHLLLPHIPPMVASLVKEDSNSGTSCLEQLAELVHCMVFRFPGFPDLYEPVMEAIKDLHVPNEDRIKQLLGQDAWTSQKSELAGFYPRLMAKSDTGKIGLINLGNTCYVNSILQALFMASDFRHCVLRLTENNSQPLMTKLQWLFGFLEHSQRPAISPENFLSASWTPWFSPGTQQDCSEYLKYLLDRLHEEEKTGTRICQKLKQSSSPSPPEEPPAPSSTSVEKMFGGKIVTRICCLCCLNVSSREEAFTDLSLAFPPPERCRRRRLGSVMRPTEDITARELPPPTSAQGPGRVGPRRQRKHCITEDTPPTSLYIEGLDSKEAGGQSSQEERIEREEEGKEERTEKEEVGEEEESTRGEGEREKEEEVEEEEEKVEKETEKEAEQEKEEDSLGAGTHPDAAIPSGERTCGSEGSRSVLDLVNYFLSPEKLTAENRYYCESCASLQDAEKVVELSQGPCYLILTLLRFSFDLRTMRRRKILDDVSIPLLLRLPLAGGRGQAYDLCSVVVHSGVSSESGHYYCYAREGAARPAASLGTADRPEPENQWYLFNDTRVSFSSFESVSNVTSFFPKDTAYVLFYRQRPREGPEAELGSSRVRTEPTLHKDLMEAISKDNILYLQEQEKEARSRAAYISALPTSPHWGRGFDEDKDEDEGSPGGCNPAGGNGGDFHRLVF
How it was run: as §1

UniProt Q9UGI0 = target: T4, UniProt Q9UGI0
T4 sequence (whole entry): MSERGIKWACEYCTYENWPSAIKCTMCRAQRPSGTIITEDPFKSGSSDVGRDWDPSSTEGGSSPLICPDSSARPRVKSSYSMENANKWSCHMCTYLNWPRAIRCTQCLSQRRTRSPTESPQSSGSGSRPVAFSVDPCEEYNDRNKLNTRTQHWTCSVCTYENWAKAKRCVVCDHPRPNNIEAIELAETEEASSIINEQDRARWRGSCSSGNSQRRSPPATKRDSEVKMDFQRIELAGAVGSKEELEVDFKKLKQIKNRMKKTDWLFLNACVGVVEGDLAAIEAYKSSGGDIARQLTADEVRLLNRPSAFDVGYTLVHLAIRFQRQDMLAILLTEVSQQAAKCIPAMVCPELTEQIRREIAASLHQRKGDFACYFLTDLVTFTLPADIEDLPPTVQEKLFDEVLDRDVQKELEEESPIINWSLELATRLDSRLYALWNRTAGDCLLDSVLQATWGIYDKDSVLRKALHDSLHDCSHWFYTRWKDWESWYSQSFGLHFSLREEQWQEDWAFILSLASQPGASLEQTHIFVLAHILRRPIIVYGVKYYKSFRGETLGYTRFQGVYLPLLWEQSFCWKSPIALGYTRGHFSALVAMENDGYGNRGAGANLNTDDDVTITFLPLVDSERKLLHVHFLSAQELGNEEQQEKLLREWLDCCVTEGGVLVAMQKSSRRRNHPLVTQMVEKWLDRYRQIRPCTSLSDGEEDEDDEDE
How it was run: as §1

YOD1 = target: T5, YOD1 (UniProt Q5VVQ6)
T5 sequence (whole entry): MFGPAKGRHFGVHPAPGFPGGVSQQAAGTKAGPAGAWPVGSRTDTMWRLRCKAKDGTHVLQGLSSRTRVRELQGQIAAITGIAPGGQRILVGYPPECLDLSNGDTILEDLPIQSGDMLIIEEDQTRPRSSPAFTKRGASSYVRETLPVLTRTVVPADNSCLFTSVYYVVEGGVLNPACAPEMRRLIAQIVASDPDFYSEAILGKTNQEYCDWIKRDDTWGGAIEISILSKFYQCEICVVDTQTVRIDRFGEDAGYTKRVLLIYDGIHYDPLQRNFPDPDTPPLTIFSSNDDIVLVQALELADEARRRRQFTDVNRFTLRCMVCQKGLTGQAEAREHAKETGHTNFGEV
How it was run: as §1

Measured: log2 ratio of Biotin-Ahx-Ub-VS probe labelling

UniProt O00507, sequence (O00507 whole entry): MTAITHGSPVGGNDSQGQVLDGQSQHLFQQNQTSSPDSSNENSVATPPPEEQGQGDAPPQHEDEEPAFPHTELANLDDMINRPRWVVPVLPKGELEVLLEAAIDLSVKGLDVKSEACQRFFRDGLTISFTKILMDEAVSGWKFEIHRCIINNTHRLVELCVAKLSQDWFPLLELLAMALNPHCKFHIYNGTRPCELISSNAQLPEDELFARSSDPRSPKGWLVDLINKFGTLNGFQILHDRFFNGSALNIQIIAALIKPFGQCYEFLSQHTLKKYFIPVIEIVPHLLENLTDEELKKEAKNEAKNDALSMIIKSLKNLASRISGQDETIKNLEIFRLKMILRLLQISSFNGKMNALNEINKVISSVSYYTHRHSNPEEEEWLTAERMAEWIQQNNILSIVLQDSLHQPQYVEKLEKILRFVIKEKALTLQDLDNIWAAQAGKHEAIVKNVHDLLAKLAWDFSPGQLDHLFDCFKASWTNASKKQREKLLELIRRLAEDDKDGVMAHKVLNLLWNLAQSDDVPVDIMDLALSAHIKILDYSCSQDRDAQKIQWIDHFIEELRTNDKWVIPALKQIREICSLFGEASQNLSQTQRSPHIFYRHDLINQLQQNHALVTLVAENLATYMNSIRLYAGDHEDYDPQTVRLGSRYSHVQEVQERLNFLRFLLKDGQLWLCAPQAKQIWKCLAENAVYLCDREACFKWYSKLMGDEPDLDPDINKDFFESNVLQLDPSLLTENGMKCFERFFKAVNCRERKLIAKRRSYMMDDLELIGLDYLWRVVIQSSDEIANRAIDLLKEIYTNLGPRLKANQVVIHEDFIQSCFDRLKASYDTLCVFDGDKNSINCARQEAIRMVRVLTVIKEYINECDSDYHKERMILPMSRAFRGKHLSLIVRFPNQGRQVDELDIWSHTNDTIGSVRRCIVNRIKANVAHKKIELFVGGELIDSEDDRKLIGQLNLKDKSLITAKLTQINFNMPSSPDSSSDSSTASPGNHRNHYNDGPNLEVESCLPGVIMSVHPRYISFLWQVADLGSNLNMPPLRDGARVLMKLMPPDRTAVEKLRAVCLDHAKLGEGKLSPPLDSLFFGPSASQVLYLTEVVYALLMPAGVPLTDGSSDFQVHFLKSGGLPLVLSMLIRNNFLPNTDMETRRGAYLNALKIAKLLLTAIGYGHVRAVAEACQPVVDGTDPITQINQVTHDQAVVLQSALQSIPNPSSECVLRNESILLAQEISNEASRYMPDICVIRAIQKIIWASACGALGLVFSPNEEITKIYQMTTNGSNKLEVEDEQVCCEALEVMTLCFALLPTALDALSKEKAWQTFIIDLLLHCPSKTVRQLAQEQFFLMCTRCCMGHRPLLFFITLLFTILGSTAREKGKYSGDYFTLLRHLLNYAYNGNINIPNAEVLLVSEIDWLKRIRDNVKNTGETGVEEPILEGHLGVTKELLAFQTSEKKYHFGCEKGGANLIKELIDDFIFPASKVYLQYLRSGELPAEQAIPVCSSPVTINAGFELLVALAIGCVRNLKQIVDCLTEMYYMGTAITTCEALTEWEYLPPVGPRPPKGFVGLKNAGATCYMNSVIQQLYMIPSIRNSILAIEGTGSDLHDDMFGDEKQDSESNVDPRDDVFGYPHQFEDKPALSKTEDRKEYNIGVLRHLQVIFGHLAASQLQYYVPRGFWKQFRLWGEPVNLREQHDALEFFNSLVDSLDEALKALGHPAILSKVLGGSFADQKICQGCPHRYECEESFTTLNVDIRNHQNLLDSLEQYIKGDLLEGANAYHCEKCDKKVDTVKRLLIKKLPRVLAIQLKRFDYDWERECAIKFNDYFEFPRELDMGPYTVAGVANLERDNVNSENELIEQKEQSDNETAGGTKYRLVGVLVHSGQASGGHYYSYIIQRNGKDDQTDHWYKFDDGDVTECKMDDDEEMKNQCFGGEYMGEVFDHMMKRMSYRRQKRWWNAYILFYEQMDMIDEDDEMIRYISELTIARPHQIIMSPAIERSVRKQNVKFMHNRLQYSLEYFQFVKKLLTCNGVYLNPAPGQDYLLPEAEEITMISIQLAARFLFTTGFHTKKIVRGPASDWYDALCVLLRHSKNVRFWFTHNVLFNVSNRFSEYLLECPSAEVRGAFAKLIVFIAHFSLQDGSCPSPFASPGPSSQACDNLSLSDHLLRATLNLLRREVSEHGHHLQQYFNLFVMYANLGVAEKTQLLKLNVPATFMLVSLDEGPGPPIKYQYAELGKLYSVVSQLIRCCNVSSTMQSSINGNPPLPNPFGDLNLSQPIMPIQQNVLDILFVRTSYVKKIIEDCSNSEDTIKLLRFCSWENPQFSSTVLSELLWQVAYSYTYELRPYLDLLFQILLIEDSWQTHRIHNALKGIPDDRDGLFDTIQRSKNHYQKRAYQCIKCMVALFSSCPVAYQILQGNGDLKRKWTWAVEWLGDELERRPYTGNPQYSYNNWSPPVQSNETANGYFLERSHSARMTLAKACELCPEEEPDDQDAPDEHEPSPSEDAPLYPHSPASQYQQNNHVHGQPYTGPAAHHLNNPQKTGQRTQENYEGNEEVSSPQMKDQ
UniProt P51784, sequence (P51784 whole entry): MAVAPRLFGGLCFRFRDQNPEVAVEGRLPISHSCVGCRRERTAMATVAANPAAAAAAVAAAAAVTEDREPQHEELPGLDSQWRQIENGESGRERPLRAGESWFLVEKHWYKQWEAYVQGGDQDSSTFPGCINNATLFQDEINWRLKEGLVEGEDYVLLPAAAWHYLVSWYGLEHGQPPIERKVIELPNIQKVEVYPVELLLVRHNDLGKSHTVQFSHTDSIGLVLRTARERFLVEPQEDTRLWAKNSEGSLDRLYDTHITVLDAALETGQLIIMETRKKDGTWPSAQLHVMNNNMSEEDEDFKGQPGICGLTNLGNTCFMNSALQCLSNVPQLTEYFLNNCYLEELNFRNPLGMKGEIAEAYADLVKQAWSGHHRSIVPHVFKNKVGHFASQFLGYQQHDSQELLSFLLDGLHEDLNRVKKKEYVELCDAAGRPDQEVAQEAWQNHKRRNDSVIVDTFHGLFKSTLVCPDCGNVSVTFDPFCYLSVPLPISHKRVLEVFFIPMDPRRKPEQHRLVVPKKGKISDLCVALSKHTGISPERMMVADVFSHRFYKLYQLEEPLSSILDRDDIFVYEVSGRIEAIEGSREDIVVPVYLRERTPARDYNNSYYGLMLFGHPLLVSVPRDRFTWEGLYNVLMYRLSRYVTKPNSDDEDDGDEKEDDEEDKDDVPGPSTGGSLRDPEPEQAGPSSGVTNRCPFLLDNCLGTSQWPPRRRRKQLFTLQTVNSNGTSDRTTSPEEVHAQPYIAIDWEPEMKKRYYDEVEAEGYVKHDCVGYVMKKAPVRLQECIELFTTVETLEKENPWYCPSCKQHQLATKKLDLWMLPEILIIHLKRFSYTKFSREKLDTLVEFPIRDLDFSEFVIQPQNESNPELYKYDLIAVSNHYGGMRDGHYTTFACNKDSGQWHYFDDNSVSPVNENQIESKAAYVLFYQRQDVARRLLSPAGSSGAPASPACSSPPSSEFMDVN
UniProt O00487, sequence (O00487 whole entry): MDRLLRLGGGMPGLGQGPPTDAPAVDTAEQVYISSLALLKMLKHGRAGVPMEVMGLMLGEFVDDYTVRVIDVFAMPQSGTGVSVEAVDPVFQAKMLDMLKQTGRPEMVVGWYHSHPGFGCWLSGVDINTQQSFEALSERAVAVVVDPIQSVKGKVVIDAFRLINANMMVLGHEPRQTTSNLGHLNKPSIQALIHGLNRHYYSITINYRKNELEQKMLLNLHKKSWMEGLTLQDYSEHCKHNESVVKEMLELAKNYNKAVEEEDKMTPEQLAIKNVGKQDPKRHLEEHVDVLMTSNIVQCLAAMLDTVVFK

Cc1c(NC(=O)CCl)c(=O)n(-c2ccccc2)n1C
inactive: USP9X 0.00112 | UniProt O00487 -0.111 | UniProt O00507 0.221 | UniProt P51784 -0.106 | UniProt Q5T2D3 -0.105 | UniProt Q8TE49 -0.377 | UniProt Q9P2H5 -0.286 | UniProt Q9UGI0 0.0727 | YOD1 -0.128
